Assay results: PubChem BioAssay AID488954 (The Scripps Research Institute Molecular Screening Center, 2010)
The list shows a part of the results.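 Rule for the calls: active = mean activation above a set limit carried over from the earlier primary screen (cut at about 22% in these data); inactive = the rest.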

What follows are compounds tested against Caspase-3 (Homo sapiens) (UniProt P42574) (assay: activators of human procaspase-3 D3A mutant, confirmation, biochemical, absorbance, PC-3 D3A mutant, triplicate (AID 488954)). Conditions: recombinant PC-3 D3A, Ac-DEVD-pNA absorbance 405 nm; at 8.5 µM; hits give high values; 100% is higher-enzyme control.
Sequence of Caspase-3 (Homo sapiens) (P42574 whole entry D9A/D28A/D175A): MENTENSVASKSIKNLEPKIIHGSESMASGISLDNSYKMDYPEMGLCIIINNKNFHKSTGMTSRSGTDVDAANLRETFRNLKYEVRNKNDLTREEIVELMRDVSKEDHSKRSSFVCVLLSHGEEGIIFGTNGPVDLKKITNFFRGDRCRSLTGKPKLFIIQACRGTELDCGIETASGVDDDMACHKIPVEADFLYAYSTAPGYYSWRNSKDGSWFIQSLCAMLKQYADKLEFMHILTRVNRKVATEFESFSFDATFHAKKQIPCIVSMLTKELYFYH

activation, inactive:
COc1ccc(-c2sc3ccc(OC)cc3c2C#Cc2ccccn2)cc1 14.4%
COc1ccc(CCNC(=O)COC(=O)c2ccc[nH]c2=O)cc1 5.06%
COC(=O)Cc1cc(=O)oc2c(C)c(O)ccc12 -12.9%
CCOc1ccc2nc(NCCNS(=O)(=O)c3ccccc3)c(C#N)cc2c1 -14.1%
COc1ccc2nc(Nc3nc4ccc(NC(C)=O)cc4s3)sc2c1 -1.02%
Oc1ccccc1C1=NN(c2ccccc2)C(c2ccccc2)C1 (stereo unspecified) -13.4%
Cc1nn(C)cc1CNC(=O)Nc1ccc(Cl)cc1 3.2%
COC(=O)c1cnc(Nc2cc(C)ccc2OC)c2ccccc12 -14.1%
CN1CCN(CCCNC(=O)c2ccc(/C=C3\Oc4ccccc4N(Cc4ccc(Cl)cc4)C3=O)cc2)CC1 -14.8%
O=C(CCNS(=O)(=O)c1ccccc1C(F)(F)F)NCc1ccc2c(c1)OCO2 5.75%
COc1ccccc1NS(=O)(=O)c1ccc(C(=O)N2CCN(c3ccccc3O)CC2)cc1 5.8%
